hNpr1 antagonist: Natriuretic polypeptide receptor (hNpr1) antagonism - Primary qHTS; Atrial natriuretic peptide receptor 1 (Homo sapiens), P16066; HEK293 hNpr1 GloSensor cGMP, ANP-stimulated luminescence; Potency, µM (doses to about 46.3 µM), actives largely listed as inhibitors; 76,000 compounds, 1.6% hits; AID 1347048, 2019; calls by dose curve; further: nearly all actives have a fitted effect of over 60% in size
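HEK293 cells stably expressing human Npr1 and cGMP GloSensor pGS-40F, loaded 2 h with 2% GloSensor reagent, given compound 30 min at room temperature. Luminescence read before and 20 min after 0.1 nM hNppA.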
HEK cytotox: Cytotoxic Profiling in HEK 293 Cell Line of Diverse Libraries Using Quantitative High-Throughput Screening; HEK 293 viability, ATP luminescence (CellTiter-Glo), 48-72 h; Potency, µM (top dose mostly 115 µM), actives largely listed as inhibitors; 94,000 compounds, 6.6% hits; further: nearly all actives have a fitted effect of over 60% in size
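Pintool-delivered compounds were incubated with HEK 293 cells (250 cells/well) at 37 degree Celsius for 48 or 72 hr. ATP-dependent luminescence (CellTiter-Glo) then reported remaining viable cells.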
NIH3T3 tox: Cytotoxic Profiling in NIH 3T3 Cell Line of Diverse Libraries Using Quantitative High-Throughput Screening; NIH 3T3 viability, CellTiter-Glo ATP luminescence, 48-72 h; 94,000 compounds, 4.3% hits; Potency, µM (top dose mostly 96.7 µM), actives largely listed as inhibitors; further: nearly all actives have a fitted effect of over 55% in size
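Mouse fibroblast NIH 3T3 cells, 400 per well, received compound via pintool and were incubated for 48 or 72 hr prior to CellTiter-Glo ATP luminescence measurement.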
Luciferase inh: Firefly luciferase inhibition profiling of diverse chemical library using quantitative high-throughput screening. Luciferin 4-monooxygenase (Photinus pyralis), P08659. purified P. pyralis luciferase, luminescence, biochemical. Potency, µM (titrated, usually from 115 µM), most hits filed as inhibitors. 76,000 compounds, 2.5% hits. AID 1347043, 2019; further: nearly all actives have a fitted effect of over 65% in size
Target sequence (P08659 whole entry, looked up): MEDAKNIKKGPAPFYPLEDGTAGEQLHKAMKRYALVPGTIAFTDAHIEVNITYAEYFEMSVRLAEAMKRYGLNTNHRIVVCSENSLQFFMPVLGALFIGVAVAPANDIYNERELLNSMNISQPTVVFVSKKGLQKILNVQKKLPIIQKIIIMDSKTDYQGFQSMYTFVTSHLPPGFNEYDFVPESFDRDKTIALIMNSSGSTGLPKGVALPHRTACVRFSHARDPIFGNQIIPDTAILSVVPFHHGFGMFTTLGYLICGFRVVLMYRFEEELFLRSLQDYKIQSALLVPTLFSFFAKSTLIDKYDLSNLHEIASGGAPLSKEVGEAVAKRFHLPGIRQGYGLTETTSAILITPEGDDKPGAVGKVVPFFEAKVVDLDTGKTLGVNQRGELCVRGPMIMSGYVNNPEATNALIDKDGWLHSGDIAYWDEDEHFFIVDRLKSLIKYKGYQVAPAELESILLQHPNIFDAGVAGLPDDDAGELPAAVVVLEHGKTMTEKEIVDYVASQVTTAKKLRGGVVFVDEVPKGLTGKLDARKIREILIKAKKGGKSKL
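Inhibitors were tested against purified firefly luciferase in a biochemical, low-substrate format (both substrates at 10uM) and luminescence measured with a CCD imager.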
Numbers stand for hits. Only some compounds are listed: those with a hit (about 11% of all), similar ones and a draw of the others. Unless noted, the call rests on the fitted dose curve; in most records, active means well fitted curve in the direction sought with a large enough effect; inconclusive means small, poorly fitted or top-dose-only effect, or another doubt; inactive means no such curve, though single readings can be large; an effect the other way counts as inactive or inconclusive.

For Cn1ncc2c(C(=O)NCc3ccc4c(c3)OCO4)cc(-c3ccc(C(F)(F)F)cc3)nc21 the results were HEK cytotox inactive and NIH3T3 tox inconclusive.
`Cc1noc(C)c1S(=O)(=O)N1CCC(Oc2ccc(-c3noc(C(C)C)n3)cc2)C1` (centres undefined) gave HEK cytotox 20µM and NIH3T3 tox inactive.
Screening CCOC(=O)CNC(=O)N1CC2(CCCCC2)CC1COc1ccc(OC)cc1 (centres undefined) returned HEK cytotox inactive and NIH3T3 tox inactive.
COc1ccc(-c2cnc3[nH]cc(CC(=O)N4CCNC(=O)C4)c3c2)cc1 was read as hNpr1 antagonist inactive, HEK cytotox inactive, NIH3T3 tox inconclusive and Luciferase inh inactive.
`Cc1ccc(NC(=O)N2CCc3c(c4ccccc4n3C)C2)cc1` gave hNpr1 antagonist inactive, HEK cytotox inconclusive, NIH3T3 tox inconclusive and Luciferase inh inconclusive.
For O=C(c1ccc2oc(-c3ccnc(Cl)c3)nc2c1)N1CCOCC1 the results were HEK cytotox inconclusive and NIH3T3 tox 35µM.
`CN(C)c1ccc(CN2CCC3(COc4ccccc4C(=O)N3)C2)cc1` (centres undefined) gave hNpr1 antagonist inactive, HEK cytotox inconclusive, NIH3T3 tox inconclusive and Luciferase inh inactive.
For CN(C)CCNC(=O)c1nc2nc(-c3ccccc3)c(-c3cccc(CO)c3)cc2n1C the results were hNpr1 antagonist inactive, HEK cytotox inconclusive, NIH3T3 tox inconclusive and Luciferase inh inactive.
For COc1ccc(F)cc1-c1cccc(C(=O)NCCNC(=O)c2ccc(Cl)cc2)c1 the results were HEK cytotox 44.7µM and NIH3T3 tox inconclusive.
For CCN1c2cc(C(=O)Nc3ccc(C(=O)OC)cc3)ccc2C(=O)N2CCCCCC21 (centres undefined) the results were hNpr1 antagonist inactive, HEK cytotox 45µM, NIH3T3 tox inconclusive and Luciferase inh inactive.
For COc1ccccc1-c1cc(N2CCOCC2=O)c2cncn2c1 the results were hNpr1 antagonist inactive, HEK cytotox inactive, NIH3T3 tox 100µM and Luciferase inh inactive.
O=C(NC1CCCC1)C1CCCN(c2nccc(Nc3ccccc3F)n2)C1 (centres undefined) was read as HEK cytotox inconclusive and NIH3T3 tox 40µM.
`COc1cccc(CN2Cc3nc(-c4ccc(F)cc4)ccc3OCC2=O)c1` gave hNpr1 antagonist inactive, HEK cytotox inconclusive, NIH3T3 tox 79µM and Luciferase inh inactive.
Screening Cc1ccc(Nc2ccnc(N3CCCC3C(=O)NCC3CC3)n2)cc1 (centres undefined) returned HEK cytotox 35µM and NIH3T3 tox inactive.
O=C(C1CC1)N1CC[C@H](c2nc3ccccc3s2)C1 was read as hNpr1 antagonist inactive, HEK cytotox inactive, NIH3T3 tox inactive and Luciferase inh inactive.
`O=C(c1nnc(COc2cc(F)cc(F)c2)n1-c1ccccc1)N1CCC[C@@H]1c1cccc(F)c1` gave hNpr1 antagonist inactive, HEK cytotox inconclusive, NIH3T3 tox 40µM and Luciferase inh inactive.
For CC(C)N[C@H]1CC(C)(C)[C@@H]2C[C@@](C)(O)CC[C@]12CCC(=O)NCCc1c[nH]c2ccccc12 the results were hNpr1 antagonist inactive, HEK cytotox inconclusive, NIH3T3 tox inconclusive and Luciferase inh inactive.
Screening COc1cccc(NC(=O)[C@@H]2C[C@@H](c3cccc(C(F)(F)F)c3)N(C)C2)c1 returned hNpr1 antagonist inactive, HEK cytotox 100µM, NIH3T3 tox 79.4µM and Luciferase inh inactive.
For O=C(NCCCc1ccccc1)C1CCCN1C(=O)c1cccc(-c2ccccn2)c1 (centres undefined) the results were HEK cytotox inactive and NIH3T3 tox inactive.
Cc1ccc(C(=O)N2CCC3(CC2)NC(=O)N(c2cccc(Cl)c2)N3)c(C)c1 was read as hNpr1 antagonist inactive, HEK cytotox inconclusive, NIH3T3 tox inconclusive and Luciferase inh inactive.
`CC(C)(C)c1ccc(C(=O)Nc2nc3c(s2)C[C@@H]2[C@](C)(CO)[C@H](O)CC[C@@]2(C)[C@@H]3CC(=O)NC2CC2)cc1` gave hNpr1 antagonist inactive, HEK cytotox 45µM, NIH3T3 tox 45µM and Luciferase inh 45µM.
`COCCn1c(=O)c(C(=O)N2CCN(C(=O)c3ccccc3C)CC2)nc2cccnc21` gave HEK cytotox inactive and NIH3T3 tox inactive.
`CCC(=O)NCc1cccnc1Oc1ccccc1OC` gave hNpr1 antagonist inactive, HEK cytotox inactive, NIH3T3 tox inactive and Luciferase inh inactive.
Screening COc1ccc(-c2noc([C@@H]3C[C@H](NC(=O)c4ccc(F)cc4)CN3C)n2)cc1 returned hNpr1 antagonist inactive, HEK cytotox inconclusive, NIH3T3 tox inconclusive and Luciferase inh inactive.
O=C1CCN(CC(O)Cc2ccccc2)c2ccsc2CN1Cc1ccccc1 (centres undefined) was read as HEK cytotox inactive and NIH3T3 tox inconclusive.
For Cn1cc(CN2CCN(C(=O)c3ccoc3)CC2)ccc1=O the results were hNpr1 antagonist inactive, HEK cytotox inactive, NIH3T3 tox inactive and Luciferase inh inactive.
Screening CC(=O)NC1(C)CCCN(Cc2cccc(-c3c(C)noc3C)c2)C1 (centres undefined) returned hNpr1 antagonist inactive, HEK cytotox inactive, NIH3T3 tox inconclusive and Luciferase inh inactive.
Screening COc1ccccc1N1CCCc2ncc(C(=O)NCCOc3ccccc3)cc21 returned hNpr1 antagonist inactive, HEK cytotox 100µM, NIH3T3 tox 89.1µM and Luciferase inh inactive.
For COCCn1c(=O)c(C(=O)N2CCN(C(=O)NC3CCCC3)CC2)nc2cccnc21 the results were HEK cytotox inactive and NIH3T3 tox inactive.
Cc1cccc(-c2ncc3c(n2)OCCN(c2cccc(C(F)(F)F)c2)C3=O)c1 was read as hNpr1 antagonist inactive, HEK cytotox inconclusive, NIH3T3 tox inactive and Luciferase inh inconclusive.
